This is a sample that favours compounds with a hit; in the whole collection about 2.3% have one here.
ERp5 block – ERp5 (human) disulfide isomerase inhibition; 350,000 compounds, 0.05% hits; ERp5 insulin aggregation, absorbance 650 nm, 90 min; Q15084; inhibition, % at 9.99 µM;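 active = mean replicate inhibition above about 25%, with every replicate also reaching it, limit read from the data, passing the limit was not always enough; inconclusive = only one of those two criteria met; inactive = neither criterion met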
Target sequence (Q15084 whole entry, looked up): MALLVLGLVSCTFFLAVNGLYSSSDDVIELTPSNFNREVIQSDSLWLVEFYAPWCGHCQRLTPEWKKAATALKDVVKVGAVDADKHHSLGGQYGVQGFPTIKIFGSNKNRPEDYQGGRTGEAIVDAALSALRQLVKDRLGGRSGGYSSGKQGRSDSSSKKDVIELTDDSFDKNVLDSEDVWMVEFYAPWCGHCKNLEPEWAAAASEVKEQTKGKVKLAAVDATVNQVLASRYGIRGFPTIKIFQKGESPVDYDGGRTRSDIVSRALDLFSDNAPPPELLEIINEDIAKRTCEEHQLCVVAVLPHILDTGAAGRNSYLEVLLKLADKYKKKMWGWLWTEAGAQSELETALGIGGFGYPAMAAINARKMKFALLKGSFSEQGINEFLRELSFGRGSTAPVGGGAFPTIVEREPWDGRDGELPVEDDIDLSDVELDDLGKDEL
PDI inh – PDI (human) enzyme inhibition; P07237; PDI insulin aggregation turbidity, A650, 90 min; inhibition, % at 10 µM; 350,000 compounds, 0.052% hits; AID 588391;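 active = mean inhibition across replicates of 30% or more, whatever share of single replicates reach that level; inconclusive = mean inhibition below 30% while every single replicate reaches 30%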
Rtt109 HAT inh – blocks Candida albicans Rtt109/Vps75 acetyltransferase activity; 330,000 compounds, 0.16% hits; inhibition, % at 34.9 µM; Q5AAJ8; purified Rtt109/Vps75, ThioGlo CoA-SH fluorescence, 4 h; AID 540336;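 active = inhibition of at least 50% in every replicate; inconclusive = best replicate reaches 50% inhibition but some replicates fall short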
SIRT5 block – sirtuin-5 (human) deacylase inhibition. Q9NXA8. Purified SirT5, succinyl-peptide AMC, trypsin-coupled fluorescence. inhibition, % at 15 µM. 330,000 compounds, 1.1% hits; in the data active = inhibition above about 15%; inconclusive = no clear call, values can overlap the other calls
DENV2 CPE rescue – DENV2-induced cell death inhibition | DENV2-infected cells, cytopathic effect rescue, plate reader | CPE inhibition, % at 9.99 µM | 350,000 compounds, 1.7% hits; in the data active = CPE inhibition above about 20%, passing the limit was not always enough; inconclusive = no clear call, values can overlap the other calls; tested in BHK-21 cells;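 note: 0% = median of neutral control wells and 100% = median of positive control wells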
The depositor's hits bear a star; ? = inconclusive; nt = no result given; ! = not active in a repeat.

SMILES | ERp5 block | PDI inh | Rtt109 HAT inh | SIRT5 block | DENV2 CPE rescue
COc1ccc(NC(=O)N2CC(=O)N3[C@H](CO)[C@H](c4ccc(C#CCC5CCCC5)cc4)[C@@H]3C2)cc1 | -2 | nt | nt | 2 | -7
C[C@@H]1CN([C@H](C)CO)C(=O)CCCn2nncc2CO[C@@H]1CN(C)S(=O)(=O)c1cccc(F)c1 | 2 | -2 | nt | 15*! | 7
CN(C)c1ccc(C=NNc2ccccn2)c(Cl)c1 | -1 | 8 | 9 | 17* | -2
CNC(=O)C[C@@H]1CC[C@@H]2[C@@H](COc3ccc(NC(=O)c4ccccc4Cl)cc3C(=O)N2C)O1 | 2 | nt | nt | -1 | 4
O=C(c1cccnc1)N1CCCCN2[C@H](CO)[C@@H](c3ccc(C#Cc4cccnc4)cc3)[C@H]2C1 | nt | nt | nt | nt | 25*
COc1cccc(S(=O)(=O)N[C@@H]2C=C[C@H](CC(=O)NCc3ccc(F)cc3)O[C@H]2CO)c1 | 14 | nt | nt | 0 | 14
CN1C(=O)c2cc(NC(=O)C3CCCC3)ccc2OC[C@@H]2O[C@@H](CC(=O)NCCc3ccncc3)CC[C@H]21 | -4 | nt | nt | 8 | -1
COc1ccc2c3c(n(C)c2c1)[C@@H](CO)N(Cc1ccccc1F)CC31CN(C(=O)C2CCCC2)C1 | -3 | nt | nt | 0 | -8
O=C(CN1CCOCC1)N1CCCCN2[C@H](C1)[C@H](c1ccc(-c3ccccc3)cc1)[C@@H]2CO | 3 | nt | nt | 21* | 4
Cc1nn(CCO)c2ncc(C(=O)c3cc(Cl)ccc3O)cc12 | -1 | -48 | -11 | 3 | 1
O=C(Cc1ccncc1)NCC[C@H]1CC[C@H](NC(=O)C2CCOCC2)[C@@H](CO)O1 | 2 | nt | nt | -4 | 5
C[C@H]1CN([C@@H](C)CO)C(=O)c2c(c3ccccc3n2C)-c2ccccc2CO[C@H]1CN(C)S(=O)(=O)c1ccc(F)cc1 | -5 | nt | nt | 21* | -11
Cc1ccc(NC(=O)c2nc(S(=O)(=O)Cc3ccccc3C)ncc2Cl)cc1C | 3 | 3 | 5 | 16* | -7
O=C(Cc1cccnc1)N[C@H]1CC[C@H](CCn2cc(Cc3ccccc3)nn2)O[C@H]1CO | -1 | nt | nt | 0 | -4
COC(=O)c1ccccc1NC(=O)c1cc2ccccc2o1 | 0 | -4 | -1 | -4 | 1
C[C@H](NC(=O)C[C@H]1C=C[C@H](NC(=O)Cc2ccccn2)[C@H](CO)O1)c1ccccc1 | -4 | nt | nt | 1 | 19
C[C@H]1CCCCO[C@@H](CN(C)C(=O)Nc2ccc(F)cc2)[C@@H](C)CN([C@@H](C)CO)C(=O)c2cc(NC(=O)c3ccncc3)ccc2O1 | 5 | nt | nt | -3 | -6
C[C@H](CO)N1C[C@H](C)[C@@H](CN(C)C(=O)Nc2cccc3ccccc23)Oc2ccc(NC(=O)Nc3cccc4ccccc34)cc2CC1=O | nt | nt | nt | -1 | 3
Cc1ccc2nc(-c3ccccc3)c(Cc3cccc(Cl)c3)n2c1 | 1 | nt | nt | 22* | 4
CCOC(=O)C1=C(C)N=c2s/c(=C/c3ccc(OCC(=O)O)cc3)c(=O)n2C1c1cc(OC)c(OC)c(OC)c1 (stereo not given) | 4 | 24 | 68* | nt | -5
C#CCOCCOCCOCCNc1nc(N2CCN(C(=O)[C@H](CCCCN)n3cc([C@@H](N)CC(C)C)nn3)CC2)nc(N2CCN(C(=O)[C@H](Cc3cc4ccccc4[nH]3)n3cc([C@@H](N)Cc4ccc(O)cc4)nn3)CC2)n1 | nt | 35* | ? | nt | nt
O=C(C1CCOCC1)N1C[C@@H]2[C@H](c3ccccc31)[C@H](CO)N2C(=O)c1ccccc1 | -4 | nt | nt | 4 | 89*
COc1ccc(NC(=O)N(C)C[C@H]2OCCCC[C@H](C)Oc3ccc(N(C)C)cc3C(=O)N([C@H](C)CO)C[C@@H]2C)cc1 | 2 | nt | nt | -1 | ?
CO[C@H]1CN(C)C(=O)c2ccc(NC(=O)C3CCOCC3)cc2OC[C@H](C)N(CC2CC2)C[C@H]1C | -10 | nt | nt | 0 | 2
COc1ccc(S(=O)(=O)N2CCCCCC2)cc1C(=O)N(C)CC(=O)Nc1ccc(F)cc1 | 9 | -3 | 20 | 20* | 3
SMILES | ERp5 block | PDI inh | Rtt109 HAT inh | SIRT5 block | DENV2 CPE rescue
O=C(C[C@@H]1CC[C@@H]2[C@H](COC[C@H](O)CN2C(=O)c2cccnc2)O1)NCc1ccc(Cl)cc1 | -1 | nt | nt | 10 | 3
C[C@H](CO)N1C[C@H](C)[C@@H](CN(C)C(=O)NC2CCCC2)Oc2cc(C#Cc3ccc(F)cc3)ccc2S1(=O)=O | 2 | nt | nt | 2 | -4
CCCN(C)C[C@@H]1Oc2cc(-c3ccc(C)cc3)ccc2S(=O)(=O)N([C@@H](C)CO)C[C@@H]1C | -10 | nt | nt | 1 | 10
Cc1noc(C)c1NC(=O)N[C@H]1CC[C@@H](CC(=O)NCCCN(C)C)O[C@H]1CO | 0 | nt | nt | 16* | 2
CC(C)(C)c1ccc(S(=O)(=O)NC(=O)C2(C)CCN2C(=O)C2CCCCC2)cc1 (stereo not given) | 1 | 3 | nt | 19* | 4
CC(C)N(Cc1ccccc1)C(=O)COC(=O)C1CCN(c2ccc(C(F)(F)F)cn2)CC1 | 9 | -2 | -3 | 3 | ?
C[C@H]1CN([C@@H](C)CO)C(=O)c2cccc(NC(=O)c3nc4ccccc4s3)c2O[C@@H]1CN(C)Cc1ccccc1 | -10 | nt | nt | 4 | -6
N#C[C@H]1[C@@H](c2ccccc2)[C@@H](CO)N1S(=O)(=O)c1ccc(-c2ccccc2)cc1 | 4 | nt | nt | 3 | -7
CC(C)OC(=O)N(C)C[C@H]1OCc2cnnn2CCCC(=O)N([C@H](C)CO)C[C@@H]1C | -15 | 6 | nt | 2 | 29*!
C[C@@H]1CN([C@H](C)CO)C(=O)c2cc(C3=CCCCC3)cnc2O[C@@H]1CN(C)C(=O)Nc1ccc(F)cc1 | -4 | nt | nt | 0 | 34*
CCOC(=O)CCS(=O)(=O)c1nc(-c2ccccc2)cc(C(F)(F)F)n1 | nt | 3 | 24 | nt | nt
COc1ccc(CN(C)C(C)C(=O)Nc2ccc(S(=O)(=O)N3CCOCC3)cc2)c(OC)c1 (stereo not given) | 3 | 0 | -8 | 17* | 1
O=C(C[C@H]1CC[C@@H]2[C@H](COC[C@@H](O)CN2C(=O)c2ccccc2F)O1)NCc1ccc(F)cc1 | 10 | nt | nt | 6 | 38*
COc1ccc(C2c3ccc(O)cc3Oc3ncn(Cc4ccco4)c(=N)c32)cc1OC (stereo not given) | 5 | 33* | 0 | -3 | 0
Cc1ccc(S(=O)(=O)Nc2ccc3c(c2)CC(=O)N([C@H](C)CO)C[C@H](C)[C@@H](CN(C)CC2CCCCC2)O3)cc1 | 2 | nt | nt | 19* | 6
CO[C@H]1CN(C)C(=O)c2cc(NS(=O)(=O)c3ccccc3F)ccc2OC[C@@H](C)NC[C@@H]1C | -7 | nt | nt | 0 | 65*
Cc1cc(C)c2sc(C)[n+](CCCS(=O)(=O)[O-])c2c1 | 1 | -2 | 90* | 6 | -1
COc1ccc(NC(=O)N(C)C[C@@H]2OCc3ccccc3-c3c(n(C)c4ccccc34)C(=O)N([C@@H](C)CO)C[C@@H]2C)cc1 | -3 | nt | nt | 21* | 16
C[C@H]1CCCCO[C@H](CN(C)S(=O)(=O)c2ccccc2)[C@@H](C)CN([C@@H](C)CO)C(=O)c2cc(NC(=O)CCCN(C)C)ccc2O1 | 1 | nt | nt | 4 | 41*
COc1ccc(-c2ccc3c(c2)O[C@@H](CN(C)Cc2ccccc2C(=O)O)[C@@H](C)CN([C@H](C)CO)S3(=O)=O)cc1 | -2 | nt | nt | -2 | 0
